# Experimental data reported in the supplement of paper PMC12282887.
# ± gives the standard deviation of the averaged measurements.
# What was measured:
# Test in all cases: promoter activity interaction Z-score (Lux/OD deviation from empty-vector control); higher = stronger promoter induction by the compound
# [1] = test system: E. coli BW25113 acrABp lux reporter
# Outline: (§1)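 E. coli BW25113, as wild type or one of three single-gene deletion strains, carried low-copy luxCDABE promoter reporters and grew in 40 µl LB Lennox in 384-well plates at 37°C, with OD600 and luminescence read every 30 min for 12 h. Each compound was run at four 1:2 dilutions in biological duplicates, integration spanned 0–8 h for wild type and 1–9 h for deletion strains, and wells under 10% of the median growth value were dropped. The score is the Z-transformed residual of growth-normalised luminescence fitted against a control.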
# [2] = test system: E. coli BW25113 marRABp lux reporter
# Outline: as §1
# [3] = test system: E. coli BW25113 micFp lux reporter
# Outline: as §1
# [4] = test system: E. coli BW25113 ompFp lux reporter
# Outline: as §1
# [5] = test system: E. coli BW25113 robp lux reporter
# Outline: as §1
# [6] = test system: E. coli BW25113 soxSp lux reporter
# Outline: as §1
# [7] = test system: E. coli BW25113 tolCp lux reporter
# Outline: as §1
# [8] = 20.7 µg/ml, genetic background: wild type
# [9] = 20.7 µg/ml, genetic background: ΔmarA
# [10] = 20.7 µg/ml, genetic background: Δrob
# [11] = 20.7 µg/ml, genetic background: ΔsoxS
# [12] = 41.4 µg/ml, genetic background: wild type
# [13] = 41.4 µg/ml, genetic background: ΔmarA
# [14] = 41.4 µg/ml, genetic background: Δrob
# [15] = 41.4 µg/ml, genetic background: ΔsoxS
# [16] = 82.8 µg/ml, genetic background: wild type
# [17] = 82.8 µg/ml, genetic background: ΔmarA
# [18] = 82.8 µg/ml, genetic background: Δrob
# [19] = 82.8 µg/ml, genetic background: ΔsoxS
# [20] = 165.6 µg/ml, genetic background: wild type
# [21] = 165.6 µg/ml, genetic background: ΔmarA
# [22] = 165.6 µg/ml, genetic background: Δrob
# [23] = 165.6 µg/ml, genetic background: ΔsoxS
smiles,measurement,setting,value
CN(C)C(=N)NC(=N)N [Metformin],promoter activity interaction Z-score,[1]; [8],-0.326 ± 0.14
same,promoter activity interaction Z-score,[1]; [9],0.815 ± 0.45
same,promoter activity interaction Z-score,[1]; [10],-0.31 ± 0.23
same,promoter activity interaction Z-score,[1]; [11],-0.0221 ± 0.28
same,promoter activity interaction Z-score,[1]; [12],-0.0908 ± 0.043
same,promoter activity interaction Z-score,[1]; [13],0.174 ± 0.41
same,promoter activity interaction Z-score,[1]; [14],0.377 ± 0.017
same,promoter activity interaction Z-score,[1]; [15],-0.0209 ± 0.61
same,promoter activity interaction Z-score,[1]; [16],-0.145 ± 0.14
same,promoter activity interaction Z-score,[1]; [17],0.000785 ± 1.4
same,promoter activity interaction Z-score,[1]; [18],0.271 ± 0.043
same,promoter activity interaction Z-score,[1]; [19],-0.155 ± 0.2
same,promoter activity interaction Z-score,[1]; [20],-0.249 ± 0.13
same,promoter activity interaction Z-score,[1]; [21],0.575 ± 0.81
same,promoter activity interaction Z-score,[1]; [22],0.41 ± 0.17
same,promoter activity interaction Z-score,[1]; [23],0.11 ± 0.051
same,promoter activity interaction Z-score,[2]; [8],-0.244 ± 0.08
same,promoter activity interaction Z-score,[2]; [9],0.0455 ± 0.11
same,promoter activity interaction Z-score,[2]; [10],-0.139 ± 0.14
same,promoter activity interaction Z-score,[2]; [11],-0.145 ± 0.0015
same,promoter activity interaction Z-score,[2]; [12],-0.1 ± 0.072
same,promoter activity interaction Z-score,[2]; [13],-0.132 ± 0.1
same,promoter activity interaction Z-score,[2]; [14],-0.0299 ± 0.073
same,promoter activity interaction Z-score,[2]; [15],-0.0239 ± 0.17
same,promoter activity interaction Z-score,[2]; [16],-0.104 ± 0.063
same,promoter activity interaction Z-score,[2]; [17],-0.195 ± 0.23
same,promoter activity interaction Z-score,[2]; [18],-0.113 ± 0.043
same,promoter activity interaction Z-score,[2]; [19],-0.0656 ± 0.052
same,promoter activity interaction Z-score,[2]; [20],-0.551 ± 0.065
same,promoter activity interaction Z-score,[2]; [21],-0.242 ± 0.025
same,promoter activity interaction Z-score,[2]; [22],-0.0241 ± 0.2
same,promoter activity interaction Z-score,[2]; [23],0.145 ± 0.22
same,promoter activity interaction Z-score,[3]; [8],-0.368 ± 0.019
same,promoter activity interaction Z-score,[3]; [9],-0.0629 ± 0.04
same,promoter activity interaction Z-score,[3]; [10],-0.153 ± 0.082
same,promoter activity interaction Z-score,[3]; [11],-0.139 ± 0.14
same,promoter activity interaction Z-score,[3]; [12],-0.177 ± 0.23
same,promoter activity interaction Z-score,[3]; [13],-0.102 ± 0.12
same,promoter activity interaction Z-score,[3]; [14],-0.0244 ± 0.0094
same,promoter activity interaction Z-score,[3]; [15],-0.233 ± 0.015
same,promoter activity interaction Z-score,[3]; [16],-0.161 ± 0.16
same,promoter activity interaction Z-score,[3]; [17],-0.0653 ± 0.072
same,promoter activity interaction Z-score,[3]; [18],-0.0658 ± 0.068
same,promoter activity interaction Z-score,[3]; [19],-0.0678 ± 0.068
same,promoter activity interaction Z-score,[3]; [20],-0.544 ± 0.37
same,promoter activity interaction Z-score,[3]; [21],-0.151 ± 0.025
same,promoter activity interaction Z-score,[3]; [22],-0.0629 ± 0.08
same,promoter activity interaction Z-score,[3]; [23],-0.000873 ± 0.19
same,promoter activity interaction Z-score,[4]; [8],-0.191 ± 0.037
same,promoter activity interaction Z-score,[4]; [9],0.332 ± 0.047
same,promoter activity interaction Z-score,[4]; [10],-0.324 ± 0.2
same,promoter activity interaction Z-score,[4]; [11],-0.0538 ± 0.13
same,promoter activity interaction Z-score,[4]; [12],-0.037 ± 0.014
same,promoter activity interaction Z-score,[4]; [13],-0.125 ± 0.2
same,promoter activity interaction Z-score,[4]; [14],0.267 ± 0.2
same,promoter activity interaction Z-score,[4]; [15],0.0362 ± 0.37
same,promoter activity interaction Z-score,[4]; [16],0.036 ± 0.056
same,promoter activity interaction Z-score,[4]; [17],0.0389 ± 0.14
same,promoter activity interaction Z-score,[4]; [18],0.322 ± 0.37
same,promoter activity interaction Z-score,[4]; [19],0.0576 ± 0.088
same,promoter activity interaction Z-score,[4]; [20],-0.153 ± 0.11
same,promoter activity interaction Z-score,[4]; [21],0.766 ± 0.041
same,promoter activity interaction Z-score,[4]; [22],0.44 ± 0.62
same,promoter activity interaction Z-score,[4]; [23],0.813 ± 0.41
same,promoter activity interaction Z-score,[5]; [8],0.282 ± 0.18
same,promoter activity interaction Z-score,[5]; [9],0.497 ± 0.0053
same,promoter activity interaction Z-score,[5]; [10],-0.187 ± 0.91
same,promoter activity interaction Z-score,[5]; [11],0.397 ± 1.1
same,promoter activity interaction Z-score,[5]; [12],-0.109 ± 0.24
same,promoter activity interaction Z-score,[5]; [13],0.171 ± 0.31
same,promoter activity interaction Z-score,[5]; [14],0.416 ± 0.36
same,promoter activity interaction Z-score,[5]; [15],0.638 ± 1.1
same,promoter activity interaction Z-score,[5]; [16],0.336 ± 0.065
same,promoter activity interaction Z-score,[5]; [17],0.0784 ± 0.21
same,promoter activity interaction Z-score,[5]; [18],0.39 ± 0.41
same,promoter activity interaction Z-score,[5]; [19],0.405 ± 0.19
same,promoter activity interaction Z-score,[5]; [20],-0.305 ± 0.39
same,promoter activity interaction Z-score,[5]; [21],0.28 ± 0.035
same,promoter activity interaction Z-score,[5]; [22],0.519 ± 0.11
same,promoter activity interaction Z-score,[5]; [23],0.649 ± 0.18
same,promoter activity interaction Z-score,[6]; [8],-0.232 ± 0.14
same,promoter activity interaction Z-score,[6]; [9],0.132 ± 0.02
same,promoter activity interaction Z-score,[6]; [10],-0.07 ± 0.0035
same,promoter activity interaction Z-score,[6]; [11],0.26 ± 0.056
same,promoter activity interaction Z-score,[6]; [12],-0.046 ± 0.095
same,promoter activity interaction Z-score,[6]; [13],0.0673 ± 0.055
same,promoter activity interaction Z-score,[6]; [14],0.0305 ± 0.041
same,promoter activity interaction Z-score,[6]; [15],0.0287 ± 0.19
same,promoter activity interaction Z-score,[6]; [16],0.0138 ± 0.19
same,promoter activity interaction Z-score,[6]; [17],-0.0135 ± 0.017
same,promoter activity interaction Z-score,[6]; [18],0.0262 ± 0.22
same,promoter activity interaction Z-score,[6]; [19],-0.0818 ± 0.083
same,promoter activity interaction Z-score,[6]; [20],-0.199 ± 0.039
same,promoter activity interaction Z-score,[6]; [21],-0.0313 ± 0.093
same,promoter activity interaction Z-score,[6]; [22],-0.191 ± 0.24
same,promoter activity interaction Z-score,[6]; [23],0.0168 ± 0.089
same,promoter activity interaction Z-score,[7]; [8],-0.594 ± 0.2
same,promoter activity interaction Z-score,[7]; [9],1.15 ± 1.7
same,promoter activity interaction Z-score,[7]; [10],-0.505 ± 0.25
same,promoter activity interaction Z-score,[7]; [11],-0.306 ± 0.74
same,promoter activity interaction Z-score,[7]; [12],-0.0152 ± 1.1
same,promoter activity interaction Z-score,[7]; [13],-0.186 ± 1
same,promoter activity interaction Z-score,[7]; [14],0.0225 ± 0.69
same,promoter activity interaction Z-score,[7]; [15],-0.32 ± 0.57
same,promoter activity interaction Z-score,[7]; [16],0.0793 ± 0.27
same,promoter activity interaction Z-score,[7]; [17],0.276 ± 0.67
same,promoter activity interaction Z-score,[7]; [18],-0.546 ± 0.36
same,promoter activity interaction Z-score,[7]; [19],0.0771 ± 1.1
same,promoter activity interaction Z-score,[7]; [20],-0.144 ± 0.74
same,promoter activity interaction Z-score,[7]; [21],0.284 ± 1.1
same,promoter activity interaction Z-score,[7]; [22],-0.698 ± 0.026
same,promoter activity interaction Z-score,[7]; [23],0.3 ± 0.58
